In PubChem BioAssay (EPA / NIEHS) one finds outcome and AC50 data, which are given here for 27 compounds.

Each structure is given as a SMILES string. Results filed as inconclusive are left out. Activity calls are given as the source filed them. How the source made its calls: active means hit-call score of the fitted dose curve at least 0.9, where 1 is the maximum; inconclusive means response in the unintended direction; inactive means score below 0.9.

Experiment [1] is described as follows: TOX21_p53_BLA_p2_viability: Viability Assessment in the Tox21 HCT-116 p53 Agonism Beta-lactamase Assay, Phase 2 (AID 2283591).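 Further: actives lower the ATP signal meaning cytotoxicity.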 In outline: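 Cytotoxicity readout: CellTiter-Glo ATP luminescence, 30 min at room temperature, after the beta-lactamase read. Cells were HCT116 exposed 16 h at 37C to compounds pin-transferred at 217-fold dilution from DMSO stocks.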

The target in experiment [2] is Cellular tumor antigen p53 (Homo sapiens) (UniProt P04637). Put plainly: TOX21_p53_BLA_p2_ratio: Tox21 HCT-116 p53 Agonism Beta-lactamase Assay, Ratio, Phase 2 (AID 2283592). In outline:
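First, HCT116 reporter cells settle for 5 h at 37C. Next, DMSO compound solutions are pinned in (217-fold dilution) and left 16 h. Finally, CCF4-AM substrate is loaded 2 h at room temperature and the 460/530 nm ratio read.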

For experiment [3] the target is unchanged. Nature of the experiment: TOX21_p53_BLA_p3_ratio: Tox21 HCT-116 p53 Agonism Beta-lactamase Assay, Ratio, Phase 3 (AID 2283596). Put shortly:
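Cells were seeded at 4000/well, rested 5 h at 37C, then dosed with DMSO compound solutions (217-fold dilution) for 16 h. CCF4-AM substrate was loaded for 2 h at room temperature, and the 460/530 nm emission ratio was fitted for gain of signal versus DMSO.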

The nature of experiment [4]: TOX21_p53_BLA_p4_viability: Viability Assessment in the Tox21 HCT-116 p53 Agonism Beta-lactamase Assay, Phase 4 (AID 2283597).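 Further: hits lower the luminescence signal meaning cytotoxicity.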 Put shortly:
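4000 HCT116 cells per well; 5 h attachment; compounds from DMSO, 217-fold dilution; 16 h at 37C. Then CCF4-AM, 2 h RT, followed by CellTiter-Glo, 30 min RT, luminescence. Decrease = cytotoxicity.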

Experiment [5] deals with Cellular tumor antigen p53 (Homo sapiens) (UniProt P04637). Nature of the experiment: TOX21_p53_BLA_p5_ratio: Tox21 HCT-116 p53 Agonism Beta-lactamase Assay, Ratio, Phase 5 (AID 2283599). Put shortly:
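Beta-lactamase reporter ratio (blue 460 nm over green 530 nm, 405 nm excitation) after 2 h CCF4-AM loading, in HCT-116 cells exposed 16 h at 37 C to compounds pinned at 217-fold dilution. Increases relative to DMSO baseline scored.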

The nature of experiment [6]: TOX21_p53_BLA_p5_viability: Viability Assessment in the Tox21 HCT-116 p53 Agonism Beta-lactamase Assay, Phase 5 (AID 2283600). In outline:
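Decreased CellTiter-Glo luminescence denotes lost viability. Exposure: 16 h at 37C, 5% CO2, with compounds from DMSO stocks diluted 217-fold in wells of 4000 cells.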

Experiment [7] has as its target Cellular tumor antigen p53 (Homo sapiens) (UniProt P04637). Put plainly: TOX21_p53_BLA_p4_ratio: Tox21 HCT-116 p53 Agonism Beta-lactamase Assay, Ratio, Phase 4 (AID 2283601). In outline: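 Signal is the blue/green (460nm/530nm) ratio of cleaved versus uncleaved CCF4-AM substrate, read after 2 h substrate loading. Cells were HCT116 carrying the p53-responsive beta-lactamase reporter, dosed 16 h at 37C, 5% CO2; CellTiter-Glo measured in parallel.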

Cellular tumor antigen p53 (Homo sapiens), sequence (P04637 whole entry, looked up): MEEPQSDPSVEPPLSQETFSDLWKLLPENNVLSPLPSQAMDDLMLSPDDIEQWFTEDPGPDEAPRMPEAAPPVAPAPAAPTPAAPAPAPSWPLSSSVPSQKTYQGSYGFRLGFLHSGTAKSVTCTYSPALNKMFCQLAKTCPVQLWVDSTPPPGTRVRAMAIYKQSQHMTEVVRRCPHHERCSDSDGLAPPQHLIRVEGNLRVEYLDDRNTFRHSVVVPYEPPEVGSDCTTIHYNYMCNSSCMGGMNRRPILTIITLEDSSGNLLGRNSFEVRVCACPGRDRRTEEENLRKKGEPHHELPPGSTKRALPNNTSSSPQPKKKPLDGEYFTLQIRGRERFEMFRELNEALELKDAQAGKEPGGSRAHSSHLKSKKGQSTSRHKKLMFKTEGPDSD

As a reminder, the AC50 is the midpoint of the concentration-response curve, whichever way the signal moves. Turning to `O=C(OCC(COC(=O)c1ccccc1)(COC(=O)c1ccccc1)COC(=O)c1ccccc1)c1ccccc1`, the outcome in experiment [1], in experiment [2], in experiment [4], in experiment [5], in experiment [6] and in experiment [7] was inactive. The AC50 in experiment [3] is 54.3 µM (active).
For the compound `CC(C)NCC(O)c1ccc(NS(C)(=O)=O)cc1` (centres undefined), the call in experiment [1], in experiment [2], in experiment [3], in experiment [4], in experiment [5] and in experiment [6] was inactive. Besides, the outcome in experiment [7] was inactive.
`Cc1ncc(CO)c(CN)c1O`: the compound was called inactive in experiment [1], in experiment [2], in experiment [3], in experiment [4], in experiment [5] and in experiment [6]. Further, the result in experiment [7] was inactive.
In the case of `CC(C)COC(=O)c1ccc(N)cc1`, the compound was called inactive in experiment [1], in experiment [2], in experiment [3], in experiment [4], in experiment [5] and in experiment [6]. For the same compound, in experiment [7], the result was inactive.
With `CCc1cccc2c3c([nH]c12)C(CC)(CC(=O)O)OCC3` (centres undefined), the compound was classed as inactive in experiment [1], in experiment [2], in experiment [3], in experiment [4], in experiment [5] and in experiment [6]. Also, the result in experiment [7] was inactive.
With `Cc1ccccc1C(=O)N1CC/C(=N\OS(=O)(=O)O)c2ccc(Cl)cc21`, the call in experiment [1], in experiment [2], in experiment [3], in experiment [4], in experiment [5] and in experiment [6] was inactive. Besides, in experiment [7], the outcome was inactive.
On to `N#Cc1ccc2c(c1)N(CCCN1CCC(O)CC1)c1ccccc1S2`, for which the result in experiment [1], in experiment [3], in experiment [4] and in experiment [6] was inactive. Moreover, the half-maximal activity concentration (AC50) in experiment [2] was 40.4 µM (active); in experiment [5], 35.4 µM (active); in experiment [7] it was 25.1 µM (active).
Take `O=C(O)Cn1c(C(=O)Nc2nc(-c3ccccc3Cl)cs2)cc2ccccc21`: the result in experiment [1], in experiment [2], in experiment [3] and in experiment [7] was inactive. Also, the AC50 was 38.9 µM (active) in experiment [4], 37.1 µM (active) in experiment [5] and 40.7 µM (active) in experiment [6].
Turning to `Cc1ccc([N+](=O)[O-])cc1Cl`, the result in experiment [1], in experiment [2], in experiment [3], in experiment [4], in experiment [5] and in experiment [6] was inactive. The outcome in experiment [7] was inactive.
Take `C[C@@H](O)[C@H](N)C(=O)O`: the compound was classed as inactive in experiment [1], in experiment [2], in experiment [3], in experiment [4], in experiment [5] and in experiment [6]. The outcome in experiment [7] was inactive.
With `CN(C)c1ccc(C2(c3ccc(N(C)C)cc3)OC(=O)c3cc(N(C)C)ccc32)cc1`, the compound was called inactive in experiment [1], in experiment [4], in experiment [5] and in experiment [6]. Moreover, the AC50 in experiment [2] is 60.7 µM (active); in experiment [3], 13.5 µM (active); in experiment [7], 38.5 µM (active).
Regarding `CCOC(=O)C=CC(=O)O`, the compound was called inactive in experiment [1], in experiment [2], in experiment [3], in experiment [4], in experiment [5] and in experiment [6]. The result in experiment [7] was inactive.
Take `CCCCCN(CCCCC)C(=O)C(CCC(=O)O)NC(=O)c1ccc(Cl)c(Cl)c1` (centres undefined): the call in experiment [1], in experiment [2], in experiment [3], in experiment [4], in experiment [5] and in experiment [6] was inactive. Besides, in experiment [7], the result was inactive.
Consider `CC(=O)N/N=C/c1ccc([N+](=O)[O-])o1`, for which the compound was called inactive in experiment [1], in experiment [3] and in experiment [6]. Further, the AC50 was 42.3 µM (active) in experiment [2], 40.9 µM (active) in experiment [4], 34.9 µM (active) in experiment [5] and 41.3 µM (active) in experiment [7].
Take `C=CCNC1=C2C[C@@H](C)C[C@H](OC)[C@H](O)[C@@H](C)/C=C(\C)[C@H](OC(N)=O)[C@@H](OC)/C=C\C=C(/C)C(=O)NC(=CC1=O)C2=O`: the outcome in experiment [1], in experiment [4] and in experiment [6] was inactive. The AC50 is 0.189 µM (active) in experiment [2], 0.19 µM (active) in experiment [3], 0.183 µM (active) in experiment [5] and 0.147 µM (active) in experiment [7].
`OC1(c2ccc(Cl)c(C(F)(F)F)c2)CCN(CCCC(c2ccc(F)cc2)c2ccc(F)cc2)CC1`: the AC50 was 12.8 µM (active) in experiment [1]; 19.6 µM (active) in experiment [2]; 40.1 µM (active) in experiment [3]; 20 µM (active) in experiment [4]; 43.2 µM (active) in experiment [5]; 37.6 µM (active) in experiment [6]. Further, the concentration at half-maximal activity (AC50) in experiment [7] was 34.1 µM (active).
As to `FC(F)OC(Cl)C(F)(F)F` (centres undefined), the outcome in experiment [1], in experiment [2], in experiment [3], in experiment [4], in experiment [5] and in experiment [6] was inactive. For the same compound, the result in experiment [7] was inactive.
`CNc1ccccc1`: the compound was classed as inactive in experiment [1], in experiment [2], in experiment [3], in experiment [4], in experiment [5] and in experiment [6]. In experiment [7], the result was inactive.
For the compound `COc1cc(N)c(Cl)cc1C(=O)NC1CCN(CCCOc2ccc(F)cc2)CC1OC` (centres undefined), the outcome in experiment [1], in experiment [2], in experiment [3], in experiment [4], in experiment [5] and in experiment [6] was inactive. The outcome in experiment [7] was inactive.
As to `Cc1cc(C)cc(N)c1`, the call in experiment [1], in experiment [2], in experiment [3], in experiment [4], in experiment [5] and in experiment [6] was inactive. In addition, the result in experiment [7] was inactive.
Regarding `O=C(Nc1ccc([N+](=O)[O-])cc1)Nc1ccc([N+](=O)[O-])cc1`, the result in experiment [1], in experiment [2], in experiment [3], in experiment [4], in experiment [5] and in experiment [6] was inactive. The result in experiment [7] was inactive.
As for `O=C=Nc1ccc(Cc2ccc(N=C=O)cc2)cc1`, the compound was called inactive in experiment [1], in experiment [2], in experiment [3], in experiment [4], in experiment [5] and in experiment [6]. Also, the outcome in experiment [7] was inactive.
Take `CCC=CC#N`: the compound was called inactive in experiment [1], in experiment [2], in experiment [3], in experiment [4], in experiment [5] and in experiment [6]. Also, in experiment [7], the result was inactive.
With `N[C@@H](CSSC[C@H](N)C(=O)O)C(=O)O`, the outcome in experiment [1], in experiment [2], in experiment [3], in experiment [4], in experiment [5] and in experiment [6] was inactive. The outcome in experiment [7] was inactive.
Take `CCCCCCCCCCCCCCCCCCCCCC(=O)Nc1ccn([C@@H]2O[C@H](CO)[C@@H](O)[C@@H]2O)c(=O)n1`: the call in experiment [1], in experiment [4], in experiment [5] and in experiment [6] was inactive. In addition, the AC50 was 19 µM (active) in experiment [2], 23 µM (active) in experiment [3] and 14.3 µM (active) in experiment [7].
As to `C=C1CC[C@H](O)C/C1=C/C=C1\CCC[C@]2(C)[C@@H]([C@H](C)CC[C@@H](O)C(C)(C)O)CC[C@@H]12`, the concentration at half-maximal activity (AC50) in experiment [1] was 20.1 µM (active); in experiment [2], 24.5 µM (active); in experiment [3] it was 26.9 µM (active); in experiment [4] it was 17.9 µM (active); in experiment [5], 22.5 µM (active); in experiment [6] it was 17.2 µM (active). For the same compound, in experiment [7], the AC50 was 21.1 µM (active).
For `CCCCN=C(N)N=C(N)N`, the compound was called inactive in experiment [1], in experiment [2], in experiment [3], in experiment [4], in experiment [5] and in experiment [6]. Besides, the result in experiment [7] was inactive.
